In PubChem BioAssay (NCATS):
“And” between values parts separate entries of the source, which are not always exact repeats. Identical values can stand only once. Results filed as inconclusive are left out. The source made the active and inactive calls. Unless noted, calls follow the shape of the dose curve; as a rule, active = well fitted curve in the direction sought with a large enough effect; inconclusive = small, poorly fitted or top-dose-only effect, or another doubt; inactive = no such curve, though single readings can be large; an effect the other way counts as inactive or inconclusive.

Legend:
[1] = Cell Viability - HepG2 (AID 433; calls by dose curve;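 also: potency is read from the fitted curve at half-maximal effect; potency for ATP loss meaning cytotoxicity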); details: qHTS
Outline: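 Read-out is luciferase-based quantitation of cellular ATP as a measure of viable HepG2 cells after 40 h treatment at 37 °C. Signal decrease is scaled between DMSO-only and 100 uM tamoxifen controls, with AC50 fitted by the Hill equation.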

[2] = biological target: Mitogen-activated protein kinase 10 (Mus musculus) (UniProt Q61831); test: JNK3 AlphaScreen Assay (AID 530; active = well fitted curve in either direction with a large enough effect, not every such curve was filed as active;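 also: kinase came from lysate of stimulated human HepG2 cells; signal reports phosphorylation of biotinylated GST-cJun 1-79 at Ser73 with 10 µM ATP; % is scaled to controls: 0 for no effect and ±100 for the full control effect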); details: JNK3 lysate, c-Jun phosphorylation; series mostly up to 57.1 µM
Outline: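 Pre-activated (IL-1β/TNFα) JNK3 in HepG2 lysates phosphorylates biotin-GST-cJun(1-79), 10 uM ATP; anti-phospho-cJun(Ser73) AlphaScreen read at room temperature, pH 7.6 Tris buffer. Compounds pre-incubated 15 min as titrations.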

[3] = Cell Viability - Mesenchymal (AID 546); details: mesenchymal cells viability, qHTS; series mostly up to 91.7 µM;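 also: cells exposed to compound for 40 hours before reading; 0% = DMSO only and -100% = 100 µM tamoxifen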
Outline: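 Human kidney mesenchymal cells from normal renal glomeruli, 1000 cells/well, rested 5 hr at 37 °C, then treated 40 hr at 37 °C in complete medium. Cellular ATP read by CellTiter-Glo luminescence; AC50 from Hill-equation fits.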

[4] = Cellular Toxicity (caspase-3) HUV-EC-C (AID 656); details: HUV-EC-C cells, caspase-3 activation (apoptosis), vehicle = 0, 100 µM tamoxifen = 100%; series mostly up to 92.2 µM;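 also: 0% = DMSO basal and 100% = 100 µM tamoxifen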
Outline: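 qHTS; HUV-EC-C, 1000 cells/well; 5 hr settle, 16 hr cmpd, 37°C; Caspase-Glo 3/7, 20 min RT; luminescence. Norm: DMSO = 0%, tamoxifen 100 uM = 100%. Hill-fit AC50.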

[5] = Cellular Toxicity (caspase-3) SK-N-SH (AID 661); details: SK-N-SH caspase-3 activation, qHTS; series mostly up to 91.7 µM;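 also: 0% = DMSO basal and 100% = 10 µM staurosporine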
Outline: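 Human SK-N-SH neuroblastoma cells, 1500/well, were exposed to compounds for 16 hours at 37 °C. Caspase-Glo 3/7 luminescence was normalized to DMSO (basal) and 10 uM staurosporine (100%), and AC50 came from a Hill fit.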

[6] = Cellular Toxicity (caspase-3) H-4-II-E (AID 663); details: H-4-II-E rat hepatoma; Potency: caspase-3 activation; series mostly up to 92.2 µM;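 also: cells exposed to compound for 16 hr before readout; 0% = DMSO basal and 100% = 100 µM tamoxifen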
Outline: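 Rat hepatoma H-4-II-E cells (1500/well) plated 5 hr, then exposed to compound titrations for 16 hr at 37 °C. Caspase-Glo 3/7 luminescence read after 20 min at RT; data normalized to DMSO and 100 uM tamoxifen, AC50 from Hill fits.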

[7] = MultiTox-Fluor Cytotoxicity Assay - LYMP1-003 - Live Cells (AID 962); details: LYMP1-003 lymphoblastoid cells, MultiTox-Fluor live-cell protease fluorescence; series mostly up to 92.2 µM;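 also: 0% = DMSO only and full loss = 92 µM tetraoctylammonium bromide; cytotoxic hits lower the live-cell protease signal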
Outline: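 LYMP1-003 lymphoblastoid cells, 2500/well in complete medium, treated 16 h at 37 C; live-cell protease cleavage of GF-AFC read by fluorescence (Ex/Em 405/510) after 60 min reagent; AC50 from Hill fits of concentration-response.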

[8] = Cell Viability - LYMP2-005 (AID 967); details: LYMP2-005 lymphoblastoid cell viability; series mostly up to 92.2 µM;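 also: cells exposed to compound for 24 h at 37 °C; plate controls were DMSO only for no effect and 92 µM tetraoctylammonium bromide control for full effect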
Outline: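 Acute cytotoxicity is scored as a concentration-dependent drop in intracellular ATP in human lymphoblastoid LYMP2-005 cells after 24 h compound treatment. ATP is quantified by luciferase luminescence, and AC50 is derived by Hill-equation modelling.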

[9] = Cell Viability - LYMP2-021 (AID 974); details: LYMP2-021 lymphoblastoid cells viability; series mostly up to 92.2 µM;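 also: compound exposure lasts 24 hours at 37 °C; % is scaled to controls: 0 for no effect and ±100 for the full control effect; nearly all actives have a fitted effect of over 55% in size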
Outline: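 Human lymphoblastoid LYMP2-021 cells, 2500/well in complete medium, treated 24 hours at 37 C. Intracellular ATP by CellTiter-Glo luminescence (30 min, RT); AC50 from Hill fits of concentration-response.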

[10] = Cell Viability - LYMP2-023 (AID 975); details: LYMP2-023 lymphoblastoid cell viability; series mostly up to 92.2 µM;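 also: cellular ATP measured by luciferase luminescence as viability proxy; cells exposed to compound for 24 hours at 37 °C; plate controls were DMSO only for no effect and 92 µM tetraoctylammonium bromide control for full effect; nearly all actives have a fitted effect of over 55% in size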
Outline: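 LYMP2-023 human lymphoblastoid cells, 2500/well, preincubated 5 hr at 37 C, then compound-treated 24 hr at 37 C in complete medium. CellTiter-Glo luminescence (ATP) after 30 min at room temperature; AC50 from Hill-equation fits; tetraoctylammonium bromide positive control.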

[11] = Cell Viability - LYMP2-006 (AID 978); details: LYMP2-006 lymphoblastoid cell viability, qHTS; series mostly up to 92.2 µM;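 also: cells exposed to compound for 24 hours; % is scaled to controls: 0 for no effect and ±100 for the full control effect; nearly all actives have a fitted effect of over 60% in size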
Outline: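 Cells are seeded at 2500 per well and rested 5 hr at 37 C. Compounds are added across a concentration series for 24 hr at 37 C, after which ATP is quantified by luciferase luminescence.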

[12] = biological target: Vitamin D3 receptor (Homo sapiens) (UniProt P11473); test: qHTS assay for small molecule antagonists of vitamin D receptor signaling (AID 588541; calls by dose curve;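 also: receptor activated by calcitriol during compound treatment; % is scaled to controls: 0 for no effect and ±100 for the full control effect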); details: HEK293T VDR-UAS-bla, beta-lactamase ratio, antagonist mode; series mostly up to 76.7 µM
Outline: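 VDR-UAS-bla HEK293T cells in 2% charcoal-stripped FBS were stimulated with 1-alpha,25-dihydroxyvitamin D3 (3 nM final) plus compound for 16 h at 37 C. The beta-lactamase CCF4 readout was normalized to 50 nM agonist and DMSO, and Hill fits gave IC50.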

[13] = biological target: Retinoic acid receptor RXR-alpha (Homo sapiens) (UniProt P19793); test: qHTS assay for small molecule agonists of retinoid X receptor alpha signaling (AID 588544; calls by dose curve;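 also: 0% = DMSO basal wells and 100% = reference agonist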); details: HEK293T RXRa-UAS-bla, beta-lactamase reporter, 18 h; series mostly up to 76.7 µM
[14] = biological target: Thyroid hormone receptor beta (Homo sapiens) (UniProt P10828); test: qHTS assay for small molecule agonists of thyroid hormone receptor beta signaling (AID 588545; calls by dose curve); details: TR-UAS-bla GripTite HEK 293, beta-lactamase ratio, agonist mode, 18 h; series mostly up to 76.7 µM
Outline: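 Agonist activity was read as beta-lactamase CCF4 fluorescence (405 ex, 460/530 em), scaled between DMSO (0%) and 10 nM T3 (100%), then Hill-fitted for EC50 and efficacy. HEK 293 TR-UAS-bla cells in 2% charcoal/dextran FBS medium were exposed 18 h at 37 C.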

[15] = biological target: Thyroid hormone receptor beta (Homo sapiens) (UniProt P10828); test: qHTS assay for small molecule antagonists of thyroid hormone receptor beta signaling (AID 588547; active = well fitted inhibition curve with a large enough effect in the signal ratio, with a control signal flat, not every such curve was filed as active; the % refers to the signal ratio;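 also: cells stimulated with 0.4 nM T3 agonist during compound exposure; % is scaled to controls: 0 for no effect and ±100 for the full control effect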); details: TR-UAS-bla HEK293, beta-lactamase ratio, antagonist mode, 18 h
Outline: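 TR-UAS-bla GripTite HEK293 cells in 2% charcoal/dextran FBS medium; compounds 0.59 nM to 92 uM with T3 at 0.4nM final, 18 h at 37 C. Beta-lactamase read by CCF4 fluorescence (460/530 nm); Hill fits gave IC50 and efficacy.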

[16] = qHTS assay for small molecule activators of the human pregnane X receptor (PXR) signaling pathway (AID 720659; call rule not given here; also: 0% is about no effect); details: DPX-2 HepG2 CYP3A4-luciferase, 24 h; series mostly up to 92.3 µM
[17] = Cell Viability - MRC5 (AID 434; calls by dose curve;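 also: potency is read from the fitted curve at half-maximal effect; potency reflects cytotoxicity seen as loss of intracellular ATP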); details: MRC5 lung fibroblast viability, qHTS
Outline: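 MRC5 normal human lung fibroblasts, 1500 cells/well, exposed to compound for 40 hr at 37 C. Cellular ATP was read by CellTiter-Glo luminescence; data normalized to DMSO and 100 uM tamoxifen, with AC50 from Hill fits.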

[18] = MultiTox-Fluor Cytotoxicity Assay - LYMP1-002 - Dead Cells (AID 960); details: LYMP1-002 lymphoblastoid cells, dead-cell protease fluorescence; series mostly up to 46.1 µM;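 also: 0% = DMSO and 100% = tetraoctylammonium bromide; nearly all actives have a fitted effect of over 60% in size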
Outline: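 Human lymphoblastoid LYMP1-002 cells, 2500/well, treated 16 h at 37 C; dead-cell protease cleavage of bis-AAF-R110 read by fluorescence (485/520); normalized to DMSO and 15 uM tetraoctylammonium bromide; AC50 from Hill fit.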

[19] = Cell Viability - LYMP2-007 (AID 979); details: LYMP2-007 lymphoblastoid cell viability; series mostly up to 92.2 µM;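 also: cells exposed to compound for 24 h before reading; 0% = DMSO only and the negative end = 92 µM tetraoctylammonium bromide; nearly all actives have a fitted effect of over 60% in size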
Outline: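 Human lymphoblastoid LYMP2-007 cells (2500/well) preincubated 5 h at 37 C, then treated 24 h at 37 C in complete medium. Viability by CellTiter-Glo ATP luminescence after 30 min at room temperature; AC50 from Hill fits.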

[20] = biological target: Nuclear receptor subfamily 1 group I member 2 (Rattus norvegicus) (UniProt Q9R1A7); test: qHTS assay for small molecule activators of the rat pregnane X receptor (rPXR) signaling pathway (AID 651751; call rule not given here; also: 0% is about no effect); details: rPXR reporter cells, luciferase (One-Glo), 24 h
Chain of Nuclear receptor subfamily 1 group I member 2 (Rattus norvegicus) (Q9R1A7 whole entry, looked up): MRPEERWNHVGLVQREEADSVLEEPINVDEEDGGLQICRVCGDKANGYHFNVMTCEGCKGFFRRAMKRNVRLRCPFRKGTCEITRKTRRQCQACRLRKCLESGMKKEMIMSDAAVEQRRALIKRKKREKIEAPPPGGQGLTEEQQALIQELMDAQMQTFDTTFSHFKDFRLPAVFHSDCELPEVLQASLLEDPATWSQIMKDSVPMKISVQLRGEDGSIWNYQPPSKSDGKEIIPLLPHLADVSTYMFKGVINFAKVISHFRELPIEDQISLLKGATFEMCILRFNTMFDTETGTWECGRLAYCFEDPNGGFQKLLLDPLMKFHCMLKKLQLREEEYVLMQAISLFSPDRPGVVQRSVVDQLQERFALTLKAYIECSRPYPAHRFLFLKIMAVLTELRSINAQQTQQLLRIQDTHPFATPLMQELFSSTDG

Chain of Vitamin D3 receptor (Homo sapiens) (P11473 whole entry, looked up): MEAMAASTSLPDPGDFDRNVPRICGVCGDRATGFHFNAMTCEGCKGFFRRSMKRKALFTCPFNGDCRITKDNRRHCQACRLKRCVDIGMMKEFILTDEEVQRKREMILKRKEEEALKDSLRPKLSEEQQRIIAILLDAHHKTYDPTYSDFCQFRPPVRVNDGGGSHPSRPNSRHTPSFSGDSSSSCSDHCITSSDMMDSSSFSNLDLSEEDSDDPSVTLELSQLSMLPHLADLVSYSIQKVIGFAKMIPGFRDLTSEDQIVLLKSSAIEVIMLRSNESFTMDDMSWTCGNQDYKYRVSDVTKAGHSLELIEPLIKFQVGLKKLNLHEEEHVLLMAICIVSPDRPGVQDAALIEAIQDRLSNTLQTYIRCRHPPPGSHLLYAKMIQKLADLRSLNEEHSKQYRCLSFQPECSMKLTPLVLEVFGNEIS
Chain of Retinoic acid receptor RXR-alpha (Homo sapiens) (P19793 whole entry, looked up): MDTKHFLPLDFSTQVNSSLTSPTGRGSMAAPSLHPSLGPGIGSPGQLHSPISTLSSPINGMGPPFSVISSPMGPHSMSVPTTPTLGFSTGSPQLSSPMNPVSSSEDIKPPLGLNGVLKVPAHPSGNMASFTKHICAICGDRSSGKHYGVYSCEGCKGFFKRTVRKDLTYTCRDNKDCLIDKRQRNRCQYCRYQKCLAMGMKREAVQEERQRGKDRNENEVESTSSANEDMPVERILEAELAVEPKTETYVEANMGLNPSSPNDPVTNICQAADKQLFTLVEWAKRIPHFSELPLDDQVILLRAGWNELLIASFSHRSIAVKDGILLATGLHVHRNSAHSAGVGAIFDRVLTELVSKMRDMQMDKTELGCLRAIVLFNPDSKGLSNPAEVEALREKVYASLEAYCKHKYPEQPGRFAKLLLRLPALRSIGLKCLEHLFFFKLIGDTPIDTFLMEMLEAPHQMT
Chain of Thyroid hormone receptor beta (Homo sapiens) (P10828 whole entry, looked up): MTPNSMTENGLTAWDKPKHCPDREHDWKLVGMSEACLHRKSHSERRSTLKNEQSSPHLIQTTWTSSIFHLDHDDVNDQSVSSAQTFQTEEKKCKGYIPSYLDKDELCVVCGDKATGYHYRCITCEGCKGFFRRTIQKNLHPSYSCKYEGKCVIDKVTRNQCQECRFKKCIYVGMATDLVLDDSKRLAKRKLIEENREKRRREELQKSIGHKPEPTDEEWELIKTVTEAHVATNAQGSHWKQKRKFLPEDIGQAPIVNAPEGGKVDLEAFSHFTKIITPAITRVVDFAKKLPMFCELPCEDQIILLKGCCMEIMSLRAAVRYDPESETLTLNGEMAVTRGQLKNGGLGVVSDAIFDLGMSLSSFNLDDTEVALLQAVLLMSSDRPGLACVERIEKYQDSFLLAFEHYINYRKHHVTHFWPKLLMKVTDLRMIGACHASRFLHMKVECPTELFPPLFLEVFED

FC(Cl)(Cl)Cl
inactive: Potency [1] > 92 µM | Potency [2] | Potency [3] | outcome [4] | Potency [5] | Potency [6] | outcome [7] | Potency [8] | Potency [9] | Potency [10] | Potency [11] | outcome [12] | outcome [13] | Potency [14] | activity change % (negative = inhibition) [15] -7.45% | outcome [16]

C[N+](=O)[O-]
inactive: Potency [17] > 92 µM | Potency [2] | Potency [3] | outcome [4] | Potency [5] | Potency [6] | Potency [18] | Potency [8] | Potency [9] | Potency [10] | Potency [11] | Potency [19] | outcome [12] | outcome [13] | Potency [14] | activity change % (negative = inhibition) [15] -5.27%

CC(C)OS(C)(=O)=O
inactive: Potency [1] > 92 µM | Potency [17] > 92 µM | Potency [2] | Potency [5] | Potency [6] | outcome [7] | Potency [10] | Potency [11] | Potency [19] | outcome [12] | outcome [13] | activity change % (negative = inhibition) [15] 8.49% | max response [20] -0.369% | outcome [16]

O=c1ccc(=O)[nH][nH]1
inactive: Potency [17] > 92 µM | Potency [3] | outcome [4] | Potency [5] | Potency [6] | Potency [18] | Potency [8] | Potency [9] | Potency [10] | Potency [11] | Potency [19] | outcome [12] | outcome [13] | Potency [14] | activity change % (negative = inhibition) [15] -3.55% | max response [20] 0.0495% and -4.15% | outcome [16]

Cc1ccc2c(C)cccc2c1
inactive: Potency [1] > 92 µM | Potency [2] | Potency [3] | outcome [4] | Potency [5] | outcome [7] | Potency [8] | Potency [9] | Potency [11] | Potency [19] | outcome [12] | outcome [13] | Potency [14] | activity change % (negative = inhibition) [15] 8.64% | max response [20] -3.71% | outcome [16]

CC(Cl)CCl (configuration not stated)
inactive: Potency [17] > 92 µM | Potency [2] | Potency [3] | outcome [4] | Potency [5] | Potency [6] | Potency [18] | Potency [8] | Potency [9] | Potency [10] | Potency [11] | Potency [19] | outcome [12] | outcome [13] | Potency [14] | activity change % (negative = inhibition) [15] -3.7% | max response [20] 3.07% | outcome [16]
